Several values for one entry are separate records, joined by “and”; a condition that tells them apart may be missing. Equal values may be shown once. A number with no mark means an inactive call. Results filed as inconclusive are left out. Activity calls are given as the source filed them. Unless noted, calls come from the whole dose curve; as a rule, active = well fitted curve in the direction sought with a large enough effect; inconclusive = small, poorly fitted or top-dose-only effect, or another doubt; inactive = no such curve, though single readings can be large; an effect the other way counts as inactive or inconclusive.

This note sets out measurements from PubChem BioAssay (NCATS).

A short description of experiment [1]: Cell Viability - SK-N-SH (AID 435; calls by dose curve;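 note: potency is the fitted concentration of half-maximal effect; compound exposure lasted 40 h at 37 °C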). The note with it: SK-N-SH neuroblastoma cell viability qHTS. The method, boiled down: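 SK-N-SH human neuroblastoma cells (1500/well) were exposed to compounds in complete medium for 40 h at 37 °C, and intracellular ATP was then measured by CellTiter-Glo luminescence. AC50 was taken from Hill fits, normalized to DMSO and 100 uM tamoxifen.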
In general terms: qHTS replaces the single test concentration by a dilution series.

Experiment [2] in a line: Cell Viability - Renal Proximal Tubule (AID 545). Note: nearly all actives have a fitted effect of over 40% in size. The note with it: renal proximal tubule cells viability; series mostly up to 91.7 µM. The procedure, abridged:
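Primary rat renal proximal tubule cells (1000/well) were treated with compounds for 40 hr at 37 °C in complete medium. Intracellular ATP was measured by CellTiter-Glo luminescence, and AC50 values came from Hill-equation fits of concentration-response data.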

Experiment [3] is described as follows: Cellular Toxicity (caspase-3) Jurkat (AID 655).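 Note: cells exposed to compound for 16 h at 37 °C before reading.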 The note with it: Jurkat caspase-3 activation, luminescence; caspase-3 activation: at 92.2 µM (top of the series), DMSO = 0%, tamoxifen = 100%. The procedure, abridged:
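Jurkat cells (5000/well) in complete medium were treated with compounds for 16 hr at 37 °C, then Caspase-Glo 3/7 luminescence was read after 20 min at room temperature. Data normalized to DMSO (basal) and 100 uM tamoxifen (100%); AC50 from Hill fit.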

A short description of experiment [4]: Cellular Toxicity (caspase-3) SHSY5Y (AID 657). The note with it: SH-SY5Y caspase-3 activation, DMSO zero, 10 µM staurosporine = 100%; series mostly up to 91.7 µM. The procedure, abridged:
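SH-SY5Y human neuroblastoma cells (1500/well) were treated with compounds for 16 h at 37 °C, then Caspase-Glo 3/7 luminescence was read after 1 h at room temperature. Data normalized to DMSO and 10 uM staurosporine; AC50 from Hill fits.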

Experiment [5] can be described thus: Cellular Toxicity (caspase-3) BJ (AID 658). The note with it: BJ fibroblasts, luminescence, normalized: DMSO 0%, staurosporine 100%; series mostly up to 91.7 µM. The procedure, abridged:
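Caspase-Glo 3/7 luminescence, read 1 hr after reagent at room temperature, in normal BJ fibroblasts exposed 16 hours at 37 °C. AC50 values from Hill-equation concentration-response, scaled between DMSO basal and 10 uM staurosporine as 100%.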

Experiment [6] in a line: Cellular Toxicity (caspase-3) N2a (AID 665).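 Note: compound exposure lasted 16 h at 37 °C before readout.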 The note with it: N2a cells, luminescence, normalized: DMSO 0%, 10 µM staurosporine 100%; series mostly up to 92.2 µM. The method, boiled down: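 Caspase-3/7 activation measured as luminescence from Caspase-Glo reagent (1 h, room temperature) after 16 h compound exposure of mouse N2a cells. AC50 values from Hill-equation concentration-response, scaled between DMSO and 10 uM staurosporine.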

The nature of experiment [7]: Cellular Toxicity (caspase-3) Renal Proximal Tubule (AID 667).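 Note: cells exposed to compound for 16 hours at 37 °C before detection.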 The note with it: renal proximal tubule cells; series mostly up to 91.7 µM. The procedure, abridged:
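Primary rat proximal tubule cells, 1000/well, 5 h plating at 37 °C, then compound 16 h at 37 °C. Caspase-Glo 3/7 reagent, 1 h RT, luminescence. Normalized to DMSO (basal) and 10 uM staurosporine (100%); Hill-fit AC50.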

Experiment [8] has as its target Cytochrome P450 3A4 (Homo sapiens) (UniProt P08684). In words: qHTS Assay for Inhibitors and Substrates of Cytochrome P450 3A4 (AID 884). Note: nearly all actives have a fitted effect of over 50% in size. Note: potency is the fitted concentration of half-maximal effect. The note with it: recombinant CYP3A4, Luciferin-PPXE luminescence; series mostly up to 57.1 µM. The procedure, abridged: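 Luminescent readout of luciferin produced by CYP3A4 (20 nM) dealkylation of Luciferin-PPXE, 25 uM (its KM). NADPH-driven reaction ran 60 min at RT after 10 min compound preincubation; data scaled to 57 uM ketoconazole as 100% inhibition.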

Experiment [9] can be described thus: MultiTox-Fluor Cytotoxicity Assay - LYMP1-001 - Dead Cells (AID 946).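 Note: 0% = DMSO and 100% = tetraoctylammonium bromide.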 The note with it: LYMP1-001 lymphoblastoid cells, dead-cell protease fluorescence; series mostly up to 92.2 µM. The procedure, abridged:
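AC50 from Hill fit of concentration-response; data normalized to DMSO (basal) and 15 uM tetraoctylammonium bromide (100%). LYMP1-001 lymphoblastoid cells, 2500/well, 16 hr compound at 37 C; dead-cell protease fluorescence, Ex/Em 485/520.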

The nature of experiment [10]: Cell Viability - LYMP1-002 - Assay at 16 hr (AID 948).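 Note: 0% = DMSO alone and full effect = 92 µM tetraoctylammonium bromide.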 The note with it: LYMP1-002 lymphoblastoid cell viability; series mostly up to 92.2 µM. The procedure, abridged:
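Human lymphoblastoid cells (LYMP1-002), 2500/well, were preincubated 5 hr at 37 C, then exposed to compounds for 16 hr at 37 C in complete medium. Cellular ATP was read by CellTiter-Glo luminescence after 30 min at room temperature; AC50 from Hill fits.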

The nature of experiment [11]: MultiTox-Fluor Cytotoxicity Assay - LYMP1-003 - Dead Cells (AID 961).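 Note: 0% = DMSO and 100% = tetraoctylammonium bromide; nearly all actives have a fitted effect of over 70% in size.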 The note with it: LYMP1-003 lymphoblastoid cells, dead-cell protease fluorescence; series mostly up to 92.2 µM. The method, boiled down:
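Human lymphoblastoid LYMP1-003 cells (2500/well) were treated with compounds for 16 hr at 37 C in complete medium. Dead-cell protease release was read by bis-AAF-R110 fluorescence (Ex/Em 485/520). AC50 came from Hill fits, normalized to DMSO and 15 uM tetraoctylammonium bromide.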

A short description of experiment [12]: Cell Viability - LYMP1-003 - Assay at 24 hr (AID 963).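 Note: plate controls were DMSO only for no effect and tetraoctylammonium bromide positive control for full effect.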 The note with it: LYMP1-003 lymphoblastoid cell viability; series mostly up to 92.2 µM. The procedure, abridged: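 Concentration-response qHTS: ATP loss measured by CellTiter-Glo luminescence after 24 h compound exposure at 37 C. Cells were LYMP1-003 human lymphoblastoid, 2500 per well. AC50 derived via standard Hill equation modeling.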

Experiment [13] can be described thus: Cell Viability - LYMP2-003 (AID 965).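 Note: cells exposed to compounds for 24 h before reading; 0% = DMSO only and full effect = 92 µM tetraoctylammonium bromide; nearly all actives have a fitted effect of over 50% in size.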 The note with it: LYMP2-003 lymphoblastoid cell viability; series mostly up to 92.2 µM. The procedure, abridged:
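Human lymphoblastoid cells (2500/well) were pre-incubated 5 hr at 37 C, then exposed to compounds over a concentration range for 24 hr at 37 C. Intracellular ATP was read by CellTiter-Glo luminescence; AC50 came from Hill-equation fits.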

A short description of experiment [14]: Cell Viability - LYMP2-015 (AID 971).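 Note: 0% = DMSO only and full effect = 92 µM tetraoctylammonium bromide; nearly all actives have a fitted effect of over 55% in size.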 The note with it: LYMP2-015 lymphoblastoid cell viability; series mostly up to 92.2 µM. The method, boiled down:
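Cytotoxicity readout: decrease in intracellular ATP (CellTiter-Glo luminescence) in 2500 LYMP2-015 lymphoblastoid cells/well after 24 h compound exposure at 37 C. Concentration-response data fitted with the standard Hill equation to give AC50.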

Experiment [15] is described as follows: Cell Viability - LYMP1-002 - Assay at 24 hr (AID 993). Note: % is set by controls: 0 for no effect and ±100 for the full control effect. The note with it: LYMP1-002 lymphoblastoid cells viability; series mostly up to 92.2 µM. The method, boiled down: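 qHTS cytotoxicity at 24 h: CellTiter-Glo ATP luminescence in lymphoblastoid line LYMP1-002 incubated with compound at 37 °C. Concentration-response modeled with the Hill equation for AC50; tetraoctylammonium bromide served as positive control.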

Experiment [16] in a line: Cell Viability - LYMP1-002 - Assay at 40 hr (AID 994).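 Note: 0% = DMSO only and full inhibition = 92 µM tetraoctylammonium bromide; nearly all actives have a fitted effect of over 60% in size.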 The note with it: LYMP1-002 lymphoblastoid cell viability; series mostly up to 92.2 µM. The procedure, abridged: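 Cytotoxicity was read as loss of cellular ATP (CellTiter-Glo luminescence) after 40 hr compound exposure at 37 C of 2500 LYMP1-002 lymphoblastoid cells per well. Concentration-response data were fitted with the standard Hill equation to give AC50.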

Experiment [17] deals with Peroxisome proliferator-activated receptor alpha (Homo sapiens) (UniProt Q07869). Nature of the experiment: qHTS assay for small molecule agonists of the peroxisome proliferator-activated receptor alpha (PPARalpha) signaling pathway (AID 651778). Note: % of control where 0% means no effect. The note with it: PathHunter PPARalpha complementation, chemiluminescence, 6 h; hits give high values. The procedure, abridged: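 Chemiluminescence from complemented enzyme reported PPARalpha activation in cells after 6 hr of compound treatment at 37 C. The detection reagent was incubated for 60 min at room temperature, and compounds were scored as agonists.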
Chain of Peroxisome proliferator-activated receptor alpha (Homo sapiens) (Q07869 whole entry, looked up): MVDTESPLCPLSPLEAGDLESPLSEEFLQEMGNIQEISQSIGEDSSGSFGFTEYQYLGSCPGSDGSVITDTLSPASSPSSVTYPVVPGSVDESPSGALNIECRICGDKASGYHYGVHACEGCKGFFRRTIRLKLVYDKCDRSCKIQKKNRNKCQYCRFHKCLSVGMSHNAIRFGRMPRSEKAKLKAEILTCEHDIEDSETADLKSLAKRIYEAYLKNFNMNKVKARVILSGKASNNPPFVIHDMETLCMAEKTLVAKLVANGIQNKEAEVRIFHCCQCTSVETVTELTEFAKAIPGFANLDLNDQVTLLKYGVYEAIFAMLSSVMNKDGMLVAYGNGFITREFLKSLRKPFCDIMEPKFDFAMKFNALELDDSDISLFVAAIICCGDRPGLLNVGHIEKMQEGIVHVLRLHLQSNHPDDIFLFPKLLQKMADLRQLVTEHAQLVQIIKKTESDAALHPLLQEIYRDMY

Experiment [18] is described as follows: qHTS assay for cell viability of HEK293 cells (AID 743288). Note: % is set by controls: 0 for no effect and ±100 for the full control effect; nearly all actives have a fitted effect of over 50% in size. The note with it: ATP luminescence (CellTiter-Glo), 18 h, hits give low values. The procedure, abridged: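 After 18 h compound exposure at 37 C, parental HEK293 cells (2,000/well) are lysed with CellTiter-Glo and luminescence is read following 30 min at room temperature.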
Experiment [19] can be described thus: qHTS assay for cell viability of the p53RE-bla HCT-116 cell line (AID 743292). Note: % is set by controls: 0 for no effect and ±100 for the full control effect; nearly all actives have a fitted effect of over 55% in size. The note with it: p53RE-bla HCT-116 viability, ATP luminescence, 16 h; series mostly up to 95 µM. The method, boiled down: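 Intracellular ATP of p53RE-bla HCT-116 cells measured by luciferase luminescence following 16 h compound incubation at 37 C; DMSO-only wells served as vehicle controls.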

Experiment [20] concerns the target Nuclear receptor subfamily 1 group I member 2 (Rattus norvegicus) (UniProt Q9R1A7). In words: qHTS assay for small molecule activators of the rat pregnane X receptor (rPXR) signaling pathway (AID 651751; call rule not given here; note: 0% is about no effect). The note with it: rPXR reporter cells, luciferase (One-Glo), 24 h.

Chain of Nuclear receptor subfamily 1 group I member 2 (Rattus norvegicus) (Q9R1A7 whole entry, looked up): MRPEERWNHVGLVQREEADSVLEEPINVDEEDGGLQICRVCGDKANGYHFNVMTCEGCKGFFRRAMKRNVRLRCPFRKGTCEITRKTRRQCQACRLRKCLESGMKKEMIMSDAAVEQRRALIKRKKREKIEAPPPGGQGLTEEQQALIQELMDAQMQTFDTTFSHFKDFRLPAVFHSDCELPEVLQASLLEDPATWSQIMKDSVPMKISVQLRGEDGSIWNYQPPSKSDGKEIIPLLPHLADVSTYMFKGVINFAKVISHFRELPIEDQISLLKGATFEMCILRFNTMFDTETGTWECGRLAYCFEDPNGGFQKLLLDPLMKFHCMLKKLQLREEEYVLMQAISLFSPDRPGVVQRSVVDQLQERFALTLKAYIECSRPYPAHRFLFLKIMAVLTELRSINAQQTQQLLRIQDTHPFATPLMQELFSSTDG
Chain of Cytochrome P450 3A4 (Homo sapiens) (P08684 whole entry, looked up): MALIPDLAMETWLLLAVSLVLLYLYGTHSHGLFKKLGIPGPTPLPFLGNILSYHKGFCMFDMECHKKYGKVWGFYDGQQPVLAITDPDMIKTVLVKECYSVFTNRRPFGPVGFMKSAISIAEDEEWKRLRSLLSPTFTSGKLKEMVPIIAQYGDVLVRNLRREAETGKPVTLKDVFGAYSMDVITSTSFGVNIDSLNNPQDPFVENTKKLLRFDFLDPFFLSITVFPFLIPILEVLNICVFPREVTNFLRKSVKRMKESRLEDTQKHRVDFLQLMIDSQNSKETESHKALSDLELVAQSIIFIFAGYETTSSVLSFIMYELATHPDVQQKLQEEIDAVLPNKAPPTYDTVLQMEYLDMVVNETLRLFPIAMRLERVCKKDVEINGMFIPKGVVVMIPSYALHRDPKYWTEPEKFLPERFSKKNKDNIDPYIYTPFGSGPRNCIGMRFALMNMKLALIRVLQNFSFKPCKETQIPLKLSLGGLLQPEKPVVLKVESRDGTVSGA

With `Nc1ccc(Cc2ccc(N)cc2)cc1`, the Potency in experiment [1] is greater than 92 µM; in experiment [8] it was 25.1 µM (active). The call in experiment [2], in experiment [4], in [5], in [6], in [7] and in experiment [9] was inactive. The molecule was classed as inactive in [10] and in experiment [12]. Besides, the caspase-3 activation in experiment [3] is 2.26%. Besides, the Potency result in experiment [11], in experiment [13], in experiment [14], in experiment [15], in [16] and in experiment [19] was “inactive” each time. Further, the max response in experiment [17] is -4.91% and -1.61%; in experiment [18] it was 9.53% and -1.85%; in experiment [20] it was 4.75% and 4.67%.
Consider `CC(C)CON=O`, for which, in [1], the Potency is greater than 92 µM. Also, the molecule was classed as inactive in experiment [2], in [4], in experiment [5], in experiment [6], in experiment [7] and in experiment [9]. For the same molecule, the molecule was called inactive in experiment [10] and in [12]. In experiment [3], the caspase-3 activation is -1.62%. Moreover, the Potency entry in experiment [8], in experiment [11], in experiment [13], in experiment [14], in [15] and in experiment [16] was “inactive” each time. Further, in experiment [19], the Potency result was “inactive”. In addition, the values for the max response in experiment [17], in experiment [18] and in [20] were -1.42%, -12.6% and 4.86%, respectively.
For `O=C(O)CBr`, the Potency in [1] is greater than 92 µM. Also, the molecule was classed as inactive in experiment [2], in [4], in [5], in experiment [6], in experiment [7] and in experiment [9]. The call in experiment [10] and in experiment [12] was inactive. Also, the caspase-3 activation in experiment [3] is 2.79%. In addition, the Potency result in experiment [8], in experiment [11], in experiment [13], in experiment [14], in experiment [15] and in experiment [16] was “inactive” each time. In experiment [19], the Potency result was “inactive”. The results for the max response in [17], in experiment [18] and in [20] were 2.06%, 6.1% and 2.42%, respectively.
On to `Oc1cccc(Cl)c1`, for which the Potency in experiment [1] is greater than 92 µM. The molecule was called inactive in experiment [2], in [4], in [5], in experiment [6], in experiment [7] and in [9]. Further, the molecule was classed as inactive in experiment [10] and in [12]. Besides, the caspase-3 activation in [3] is 0.0873%. In addition, the Potency result in [8], in experiment [11], in experiment [13], in [14], in experiment [15] and in [16] was “inactive” each time. Besides, the Potency result in [19] is “inactive”. For the same molecule, the max response was 16.7% in [17], 0.616% in [18] and 1.59% in experiment [20].
